Experimental data as given in PubChem BioAssay (EPA / NIEHS).
Records with an inconclusive call do not appear. Calls of active or inactive are those of the source. Rule for the calls, unless noted: active = hit-call score of the fitted dose curve at least 0.9, where 1 is the maximum; inconclusive = response in the unintended direction; inactive = score below 0.9.

Legend:
[1] = TOX21_p53_BLA_p2_viability: Viability Assessment in the Tox21 HCT-116 p53 Agonism Beta-lactamase Assay, Phase 2 (AID 2283591);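 note: actives lower the ATP signal meaning cytotoxicity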
How it was run: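 Cytotoxicity readout: CellTiter-Glo ATP luminescence, 30 min at room temperature, after the beta-lactamase read. Cells were HCT116 exposed 16 h at 37C to compounds pin-transferred at 217-fold dilution from DMSO stocks.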

[2] = target: Cellular tumor antigen p53 (Homo sapiens) (UniProt P04637); test: TOX21_p53_BLA_p2_ratio: Tox21 HCT-116 p53 Agonism Beta-lactamase Assay, Ratio, Phase 2 (AID 2283592)
How it was run: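 Read-out is the blue/green (460/530 nm, 405 nm excitation) ratio after 2 h CCF4-AM loading, fitted as gain versus DMSO. Compounds, pinned at 217-fold dilution from DMSO stocks, stayed 16 h on HCT-116 beta-lactamase reporter cells seeded 5 h earlier.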

[3] = target: Cellular tumor antigen p53 (Homo sapiens) (UniProt P04637); test: TOX21_p53_BLA_p3_ratio: Tox21 HCT-116 p53 Agonism Beta-lactamase Assay, Ratio, Phase 3 (AID 2283596)
How it was run: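 Cells were seeded at 4000/well, rested 5 h at 37C, then dosed with DMSO compound solutions (217-fold dilution) for 16 h. CCF4-AM substrate was loaded for 2 h at room temperature, and the 460/530 nm emission ratio was fitted for gain of signal versus DMSO.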

[4] = TOX21_p53_BLA_p4_viability: Viability Assessment in the Tox21 HCT-116 p53 Agonism Beta-lactamase Assay, Phase 4 (AID 2283597);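 note: hits lower the luminescence signal meaning cytotoxicity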
How it was run: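 Cytotoxicity as reduced cellular ATP (CellTiter-Glo luminescence, 30 min room temperature), measured in the same wells following the CCF4 FRET p53 reading. Human HCT-116 cells received compounds in DMSO (217-fold dilution) for 16 h.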

[5] = TOX21_p53_BLA_p5_viability: Viability Assessment in the Tox21 HCT-116 p53 Agonism Beta-lactamase Assay, Phase 5 (AID 2283600)
How it was run: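 Viability came from CellTiter-Glo ATP luminescence, read after 30 min at room temperature. Before this, HCT-116 p53-bla cells (4000/well) had 16 hours of compound exposure at 37C, with DMSO stocks diluted 217-fold on transfer.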

[6] = target: Cellular tumor antigen p53 (Homo sapiens) (UniProt P04637); test: TOX21_p53_BLA_p4_ratio: Tox21 HCT-116 p53 Agonism Beta-lactamase Assay, Ratio, Phase 4 (AID 2283601)
How it was run: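 Signal is the blue/green (460nm/530nm) ratio of cleaved versus uncleaved CCF4-AM substrate, read after 2 h substrate loading. Cells were HCT116 carrying the p53-responsive beta-lactamase reporter, dosed 16 h at 37C, 5% CO2; CellTiter-Glo measured in parallel.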

[7] = target: Cellular tumor antigen p53 (Homo sapiens) (UniProt P04637); test: TOX21_p53_BLA_p5_ratio: Tox21 HCT-116 p53 Agonism Beta-lactamase Assay, Ratio, Phase 5 (AID 2283599)
How it was run: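 Beta-lactamase reporter ratio (blue 460 nm over green 530 nm, 405 nm excitation) after 2 h CCF4-AM loading, in HCT-116 cells exposed 16 h at 37 C to compounds pinned at 217-fold dilution. Increases relative to DMSO baseline scored.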

[8] = CCTE_Shafer_MEA_dev_firing_rate_mean: CCTE's Neural Network Formation Assay for Mean Firing Rate, Shafer Lab (AID 2284031; active = hit-call score of the fitted dose curve at least 0.9, where 1 is the maximum; inactive = score below 0.9)
How it was run: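 Spike frequency (spikes/recording length, averaged over active electrodes) was recorded on days 5, 7, 9 and 12 and collapsed to AUC; rat cortical cultures received compound continuously over 12 days of network development.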

[9] = CCTE_Shafer_MEA_dev_per_burst_spike_percent: CCTE's Neural Network Formation Assay for Percent of Spikes in a Burst, Shafer Lab (AID 2284032; active = hit-call score of the fitted dose curve at least 0.9, where 1 is the maximum; inactive = score below 0.9)
How it was run: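 Value is trapezoidal AUC over recordings on days 5, 7, 9 and 12 of the well-mean fraction of spikes falling in single-electrode bursts; rat cortical cultures exposed continuously from plating, treatment renewed DIV 5 and 9, fitted downward against DMSO.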

[10] = CCTE_Shafer_MEA_dev_active_electrodes_number: CCTE's Neural Network Formation Assay for Number of Active Electrodes, Shafer Lab (AID 2284040)
How it was run: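 Counts electrodes per well firing at least 5 spikes/min, recorded on days 5, 7, 9 and 12 in rat cortical cultures dosed continuously from plating (treatment refreshed DIV 5, 9). Value is the area under the curve over recordings, fitted downward relative to DMSO.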

[11] = CCTE_Shafer_MEA_dev_burst_rate: CCTE's Neural Network Formation Assay for Burst Rate, Shafer Lab (AID 2284042; active = hit-call score of the fitted dose curve at least 0.9, where 1 is the maximum; inactive = score below 0.9)
How it was run: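 Developmental network assay measuring how 12-day exposure of rat cortical neuron cultures alters bursting on extracellular MEA recordings. Values are AUC of well-mean burst rate across four recording days, relative to DMSO vehicle.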

[12] = CCTE_Shafer_MEA_dev_per_burst_interspike_interval: CCTE's Neural Network Formation Assay for Burst Interspike Interval, Shafer Lab (AID 2284044; active = hit-call score of the fitted dose curve at least 0.9, where 1 is the maximum; inactive = score below 0.9)
How it was run: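 Mean interspike interval within single-electrode bursts, averaged over bursting electrodes, from rat cortical cultures on MEA plates recorded on days 5, 7, 9 and 12. Continuous compound exposure from plating; trapezoidal AUC fitted downward relative to DMSO.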

[13] = CCTE_Shafer_MEA_dev_burst_duration_mean: CCTE's Neural Network Formation Assay for Mean Burst Duration, Shafer Lab (AID 2284045; active = hit-call score of the fitted dose curve at least 0.9, where 1 is the maximum; inactive = score below 0.9)
How it was run: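 Mean single-electrode burst duration (first to last spike), averaged over bursting electrodes per well, then integrated as area-under-curve across recordings at days 5, 7, 9 and 12. Rat cortical cultures on MEAs, compound present from plating, refreshed at feeds.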

[14] = CCTE_Shafer_MEA_dev_interburst_interval_mean: CCTE's Neural Network Formation Assay for Mean Interburst Interval, Shafer Lab (AID 2284046; active = hit-call score of the fitted dose curve at least 0.9, where 1 is the maximum; inactive = score below 0.9;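 note: well-mean interburst interval of bursting electrodes as AUC over four recording days; curve fitted for decrease in interburst interval relative to DMSO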)
How it was run: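 Network formation assay in primary rat cortical cultures, exposed from DIV 0 to 12. Mean interburst interval per well, integrated as AUC over four recordings.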

[15] = CCTE_Shafer_MEA_dev_inter_network_spike_interval_mean: CCTE's Neural Network Formation Assay for Mean Inter-network Spike Interval, Shafer Lab (AID 2284047; active = hit-call score of the fitted dose curve at least 0.9, where 1 is the maximum; inactive = score below 0.9)
How it was run: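 Compound was given at plating to primary rat cortical neurons and renewed with full medium changes on DIV 5 and 9. Extracellular activity was recorded on days 5, 7, 9, 12; AUC values were fitted for loss relative to DMSO control.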

[16] = CCTE_Shafer_MEA_dev_network_spike_number: CCTE's Neural Network Formation Assay for Number of Network Spikes, Shafer Lab (AID 2284048; active = hit-call score of the fitted dose curve at least 0.9, where 1 is the maximum; inactive = score below 0.9;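 note: synchronized bursts across electrodes counted on days 5 7 9 12 and integrated as AUC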)
How it was run: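 Number of network spikes (coordinated firing across electrodes) recorded on days 5, 7, 9 and 12 and summarised as area under the curve. Rat cortical cultures on MEA, continuous compound exposure with full medium/treatment exchange at DIV 5 and 9.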

[17] = CCTE_Shafer_MEA_dev_network_spike_peak: CCTE's Neural Network Formation Assay for Mean Number of Electrodes in Network Spike, Shafer Lab (AID 2284049; active = hit-call score of the fitted dose curve at least 0.9, where 1 is the maximum; inactive = score below 0.9)
How it was run: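 Rat cortical primary culture, 1.5 x 10^5 cells/well, 48-well MEA (16 electrodes/well). Dosing day 0 through DIV 12, full media/compound exchange DIV 5, 9. AxIS adaptive spike detection; AUC over days 5/7/9/12; loss-of-signal vs DMSO.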

[18] = CCTE_Shafer_MEA_dev_spike_duration_mean: CCTE's Neural Network Formation Assay for Mean Spike Duration, Shafer Lab (AID 2284051; active = hit-call score of the fitted dose curve at least 0.9, where 1 is the maximum; inactive = score below 0.9;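 note: mean network spike duration pooled as area under curve over DIV 5 to 12 recordings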)
How it was run: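 With DMSO as baseline, loss of mean network spike duration was scored from extracellular recordings of rat cortical neurons on MEA plates. Exposure spanned plating to DIV 12; the four recording days were collapsed into one AUC value.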

[19] = CCTE_Shafer_MEA_dev_network_spike_duration_std: CCTE's Neural Network Formation Assay for Standard Deviation of Network Spike Duration, Shafer Lab (AID 2284052; active = hit-call score of the fitted dose curve at least 0.9, where 1 is the maximum; inactive = score below 0.9;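 note: hits are decreases in network spike duration SD versus DMSO vehicle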)
How it was run: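 Developing networks of rat cortical neurons were exposed over twelve days in vitro on 48-well MEA plates. Trapezoidal AUC of recordings (DIV 5–12) was analysed for signal loss relative to DMSO vehicle.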

[20] = CCTE_Shafer_MEA_dev_per_network_spike_spike_number_mean: CCTE's Neural Network Formation Assay for Mean Number of Spikes in a Network Spike, Shafer Lab (AID 2284053; active = hit-call score of the fitted dose curve at least 0.9, where 1 is the maximum; inactive = score below 0.9)
How it was run: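 First, rat cortical cells (1.5 x 10^5/well) were seeded onto MEA wells; second, dosing began at plating and was refreshed on DIV 5 and 9; finally, network-spike spike counts across DIV 5–12 were summarized as AUC.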

[21] = CCTE_Shafer_MEA_dev_per_network_spike_spike_percent: CCTE's Neural Network Formation Assay for Percent of Spikes in a Network Spike, Shafer Lab (AID 2284054; active = hit-call score of the fitted dose curve at least 0.9, where 1 is the maximum; inactive = score below 0.9)
How it was run: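 Metric: fraction of spikes falling in a 0.05 s window at network-spike peaks. Recordings were made on days 5, 7, 9 and 12 and collapsed by trapezoidal AUC. Cultures were rat cortical neurons on MEA plates, dosed continuously from plating, re-dosed at media changes.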

[22] = CCTE_Shafer_MEA_dev_LDH: CCTE's Lactate Dehydrogenase Assay for Cytotoxicity in the Neural Network Formation Assay, Shafer Lab (AID 2284068);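 note: exposure for twelve days from plating with re-dosing on DIV 5 and 9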
How it was run: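 Developing rat cortical networks on MEA plates are exposed to compound for 12 days from plating. LDH activity is measured spectrophotometrically, with DMSO as baseline.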

[23] = CCTE_Shafer_MEA_dev_mutual_information_norm: CCTE's Neural Network Formation Assay for Mutual Information Normalization, Shafer Lab (AID 2284091; active = hit-call score of the fitted dose curve at least 0.9, where 1 is the maximum; inactive = score below 0.9)
How it was run: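 Shared information across electrodes, tracked on days 5, 7, 9 and 12 of network development and collapsed as trapezoidal area under the curve. Rat cortical cultures were treated continuously from plating, with treatment renewed at feeds on DIV 5 and 9; DMSO baseline, negative-direction fit.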

[24] = CCTE_Shafer_MEA_dev_correlation_coefficient_mean: CCTE's Neural Network Formation Assay for Mean Correlation Coefficient, Shafer Lab (AID 2284093; active = hit-call score of the fitted dose curve at least 0.9, where 1 is the maximum; inactive = score below 0.9)
How it was run: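 Extracellular firing from rat cortical networks on 48-well MEAs, DMSO-referenced, negative fitting direction. Compound present from plating to DIV12; mean pairwise correlation per well integrated over DIV5–12 recordings by trapezoidal AUC.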

PGR (gene 5241) [25] = target: PGR (gene 5241) (UniProt P06401); test: TOX21_PR_BLA_Followup_Antagonist_ratio: Tox21 HEK293 Progesterone Receptor (PR) Antagonism Beta-lactamase Follow-Up Assay, Ratio (AID 2283934);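 note: PR-UAS-bla HEK293T cells stimulated with 1 nM R5020 agonist for 16 hr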
How it was run: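 Readout is the blue/green (ch2/ch1) substrate cleavage ratio after 2 hours at room temperature, following 16 hr co-treatment of PR-bla HEK293T cells with compound and 1nM promegestone. Multiplexed CellTiter-Glo viability flags cytotoxicity; DMSO baseline.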

[26] = TOX21_PR_BLA_Followup_Agonist_viability: Viability Assessment in the Tox21 HEK293 Progesterone Receptor (PR) Agonism Beta-lactamase Follow-Up Assay (AID 2283935);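 note: signal loss means lower viability so actives are cytotoxic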
How it was run: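 Run multiplexed with the beta-lactamase FRET read, this endpoint measures ATP by CellTiter-Glo luminescence (30 min, room temperature). PR-UAS-bla HEK293T cells received compound 6 hr after plating and were then incubated 16 hr at 37C in 2% stripped serum.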

[27] = TOX21_PR_BLA_Followup_Antagonist_viability: Viability Assessment in the Tox21 HEK293 Progesterone Receptor (PR) Antagonism Beta-lactamase Follow-Up Assay (AID 2283936);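 note: cells exposed to compound with R5020 agonist for 16 h; hits lower the luminescence signal meaning cytotoxicity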
How it was run: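 PR-UAS-bla HEK293T cells in medium with 2% charcoal-stripped FBS were treated with compounds plus R5020 for 16 hr at 37C. After the beta-lactamase read, CellTiter-Glo was added to the same wells and luminescence read after 30 min at room temperature.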

PGR (gene 5241) [28] = target: PGR (gene 5241) (UniProt P06401); test: TOX21_PR_LUC_Followup_Antagonist: Tox21 HEK293 Progesterone Receptor (PR) Antagonism Luciferase Follow-Up Assay (AID 2283938);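 note: curve fitted upward as signal gain over DMSO baseline despite antagonist label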
How it was run: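 Luminescence from ONE-Glo was measured 30 min after reagent addition, following 16 h exposure of HEK293-PR-A-luc cells (3,000/well, plated 5 h earlier) to DMSO-dissolved compounds at 37C; DMSO served as baseline.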

[29] = TOX21_PR_LUC_Followup_Antagonist_viability: Viability Assessment in the Tox21 HEK293 Progesterone Receptor (PR) Antagonism Luciferase Follow-Up Assay (AID 2283940)
How it was run: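 Viability counter-readout: cellular ATP measured by luciferase luminescence after 16 h compound exposure at 37C of HEK293-PR-A-luc cells, which had been cultured in charcoal-stripped serum and seeded 5 h beforehand.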

[30] = TOX21_PR_LUC_Followup_Agonist_viability: Viability Assessment in the Tox21 HEK293 Progesterone Receptor (PR) Agonism Luciferase Follow-Up Assay (AID 2283941);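 note: loss of signal means cytotoxicity so actives lower viability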
How it was run: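 Cytotoxicity counter-readout in the PR-A luciferase reporter line HEK293, with 16 h compound exposure at 37C after cells were cultured in charcoal-stripped serum. Cellular ATP quantified by CellTiter-Glo luminescence.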

Measured: AC50

Sequence of Cellular tumor antigen p53 (Homo sapiens) (P04637 whole entry, looked up): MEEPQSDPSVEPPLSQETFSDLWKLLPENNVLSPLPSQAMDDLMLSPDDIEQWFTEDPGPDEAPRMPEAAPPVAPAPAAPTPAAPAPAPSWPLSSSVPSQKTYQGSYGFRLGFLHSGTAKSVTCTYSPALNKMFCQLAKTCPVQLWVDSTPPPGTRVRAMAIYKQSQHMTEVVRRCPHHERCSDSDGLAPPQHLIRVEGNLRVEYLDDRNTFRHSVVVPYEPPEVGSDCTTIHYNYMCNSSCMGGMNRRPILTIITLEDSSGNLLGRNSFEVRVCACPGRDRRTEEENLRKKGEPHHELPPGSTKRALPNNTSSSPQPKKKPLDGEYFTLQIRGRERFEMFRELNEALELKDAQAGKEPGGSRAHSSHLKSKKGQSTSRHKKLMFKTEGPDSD
Sequence of PGR (gene 5241) (P06401 whole entry, looked up): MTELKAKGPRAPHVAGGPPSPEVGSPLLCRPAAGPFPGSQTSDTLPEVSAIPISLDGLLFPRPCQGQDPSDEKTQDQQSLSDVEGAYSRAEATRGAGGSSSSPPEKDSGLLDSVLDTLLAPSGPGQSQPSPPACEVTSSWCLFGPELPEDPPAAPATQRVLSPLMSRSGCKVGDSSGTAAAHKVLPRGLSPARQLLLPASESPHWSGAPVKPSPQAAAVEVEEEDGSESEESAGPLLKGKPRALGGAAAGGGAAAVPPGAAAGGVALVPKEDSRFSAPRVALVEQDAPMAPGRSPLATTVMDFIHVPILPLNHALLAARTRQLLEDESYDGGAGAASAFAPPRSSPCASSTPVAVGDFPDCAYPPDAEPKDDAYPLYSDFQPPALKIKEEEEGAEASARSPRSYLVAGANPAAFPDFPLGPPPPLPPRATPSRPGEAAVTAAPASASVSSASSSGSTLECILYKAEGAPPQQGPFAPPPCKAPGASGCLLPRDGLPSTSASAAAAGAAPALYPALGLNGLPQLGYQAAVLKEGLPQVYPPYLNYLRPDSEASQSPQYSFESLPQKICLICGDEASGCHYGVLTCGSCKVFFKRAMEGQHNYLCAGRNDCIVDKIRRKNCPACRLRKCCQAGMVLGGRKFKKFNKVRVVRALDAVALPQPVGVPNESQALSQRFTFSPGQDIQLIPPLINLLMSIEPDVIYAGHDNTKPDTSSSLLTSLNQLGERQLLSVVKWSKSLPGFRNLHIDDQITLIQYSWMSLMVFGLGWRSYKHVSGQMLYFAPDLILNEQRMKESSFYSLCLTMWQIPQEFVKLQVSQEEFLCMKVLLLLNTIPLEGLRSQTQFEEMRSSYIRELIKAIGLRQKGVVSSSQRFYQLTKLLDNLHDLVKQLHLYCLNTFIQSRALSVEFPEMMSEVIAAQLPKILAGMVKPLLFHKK

COc1ccc(C(=O)Nc2ccccc2CCC2CCCCN2C)cc1 (configuration not stated)
inactive: [1] | [2] | [3] | [4] | [5]

COS(=O)(=O)C(F)(F)F
inactive: [1] | [2] | [3] | [4] | [5] | [6]

O=Cc1cccc(Br)c1
inactive: [1] | [2] | [3] | [4] | [7] | [6]

COc1c(C)c2c(c(O)c1C/C=C(\C)CCC(=O)OCCN1CCOCC1)C(=O)OC2
active: [2] 139 nM | [3] 164 nM | [4] 805 nM | [7] 0.183 µM | [6] 194 nM
inactive: [1]

C[C@H]1[C@@H](OC(=O)CCC(=O)O)O[C@@H]2OC3(C)CC[C@H]4[C@H](C)CC[C@@H]1[C@@]24OO3
inactive: [1] | [2] | [3] | [4] | [7] | [5] | [6]

COc1ccc(CCNC[C@H](O)c2ccc(O)cc2)cc1OC
inactive: [1] | [2] | [3] | [4] | [7] | [5] | [6]

c1cc2ccc3ccc4ccc5cccc6c(c1)c2c3c4c56
active: [2] 1940 nM | [7] 2.79 µM
not listed: PGR (gene 5241) [25] | [26] | [27] | PGR (gene 5241) [28] | [29] | [30]
inactive: all other assays above

CCN(CC)C(C)=O
inactive: [1] | [2] | [3] | [4] | [7] | [5] | [6]

CC(=O)O[C@@H]1C(=O)O[C@@H]2[C@H]1OC(=O)[C@@H]2OC(C)=O
inactive: [1] | [2] | [3] | [4] | [6]
active: [7] 36.7 µM

Cc1occc1S
inactive: [1] | [2] | [3] | [4] | [7] | [6]

c1ccc2c(c1)CCc1ccccc1N2
inactive: [1] | [2] | [3] | [4] | [7] | [6] | PGR (gene 5241) [25] | [26] | [27] | PGR (gene 5241) [28] | [29] | [30]
